Test results reported in ChEMBL document CHEMBL3988442, “University of Dundee, Small-Polar-MMV Screening Library” (2021).
Hit rate of the full screen: of about 48,000 compounds, about 13,000 (27%) showed an effect of 50% or more. Some of the results follow.

System: Wolbachia pipientis
Test: Anti-Wolbachia Cell-Based Screen
Assay type: functional
Set-up: scale not given: in the data most compounds retested in dose-response had high values
Conditions: 5 µM

Row | Compound | Percent Effect
1 | CCN(c1ccc(C(=O)NCc2ccnc(C)n2)cc1)C(C)C | -16.63%
2 | C/C(NC(=O)c1ccco1)=C1/C(=O)C[C@@H]2[C@H]1C2(C)C | 112.1%
3 | CC1CCCN(C(=O)Cn2cc(I)cn2)C1 (stereo not given) | 2.299%
4 | CCS(=O)(=O)N1CC(=O)N(CCCc2ccccc2)CC(O)C1 (stereo not given) | 108.2%
5 | Cc1nnc(C(C)Nc2cccc(COCCc3ccccc3)c2)o1 (stereo not given) | -2.129%
6 | Cc1cc(C(=O)N2CCC3(CC2)C(=O)N(C)CCN3CC2CC2)c(C)o1.O=C(O)C(F)(F)F | 105.3%
7 | COc1ccc(Oc2nccc3occc23)cc1CN1CCCC1 | 7.902%
8 | Cc1cc(N(C)C)nc(N2CCn3c(nnc3C3CC3)C2)n1 | -9.903%
9 | CCOC(=O)C1CN(S(=O)(=O)CC)Cc2ncn(CC)c21 (stereo not given) | 10.83%
10 | O=C(O)C(F)(F)F.O=C1[C@H]2CN(S(=O)(=O)c3ccccc3)C[C@H]2CN1Cc1cccnc1 | 108.5%
11 | CN1CC(=O)N(c2cccc(F)c2)CC12CCN(Cc1cccnc1)C2.O=C(O)C(F)(F)F.O=C(O)C(F)(F)F.O=C(O)C(F)(F)F (stereo not given) | -7.08%
12 | CCN(CC)CCN(C)c1nc(-c2ccc(Cl)cc2)nc2c1CNC2 | -44.78%
13 | CN(C)C1(CNC(=O)Cc2ccc(F)cc2)CCOCC1 | -8.041%
14 | CN[C@@H](C)C(=O)N(Cc1cccc(C)c1)Cc1ccccc1OC | 4.64%
15 | CN(C)CCOCC1CN(C(=O)c2cccn2C)Cc2ccnn2C1.O=C(O)C(F)(F)F.O=C(O)C(F)(F)F (stereo not given) | -5.365%
16 | CN1C(=O)C2(CCN(CC3CCC3)C2)c2ccccc21.O=C(O)C(F)(F)F (stereo not given) | 10.05%
17 | Cc1ccc(-n2nnnc2C2(NCc3ccco3)CCCC2)cc1 | 2.087%
18 | CCCc1nnc(C(=O)N(C)Cc2cnc3ccccn23)o1 | -16.11%
19 | O=C(O)CC(O)(CC(=O)O)C(=O)O.c1ccc(CC2CCN(Cc3ccnc(-c4cccnc4)n3)CC2)cc1 | 2.968%
20 | COCCCN1CCC(N(Cc2noc(C)n2)C(C)=O)C1 (stereo not given) | 116.1%
21 | Cc1nc2ccccn2c1CN(Cc1cccnc1)CC1CCCO1 (stereo not given) | -2.807%
22 | CC(=O)N1CCC(c2nc3ccc(NC4CCC4)cn3n2)CC1.O=C(O)C(F)(F)F | 124.1%
23 | CCc1nnc(Nc2cc(C)nc(C3CN(C(C)=O)CCO3)c2)s1 (stereo not given) | 108.4%
24 | COCCCC1(CO)CCCN(Cc2cccc(C#N)c2)C1 (stereo not given) | 1.897%
25 | Cc1nc(C(C)NC(=O)COc2ccc(F)cc2)n[nH]1 (stereo not given) | -12.19%

Row | Compound | Percent Effect
26 | COCC(=O)N1CCC2(CC1)CC(OC)c1ccc(F)cc12 (stereo not given) | -1.265%
27 | Cc1ccc(CN2CCC(O)(Cn3ccc4ncccc43)CC2)o1.Cl | 100%
28 | Cc1nc(C(=O)N(C)CC(F)(F)C(F)(F)F)c2ccccn12 | 6.68%
29 | CCc1cnc(CN(C)C2CCN(CCS(C)(=O)=O)C2)o1 (stereo not given) | -2.122%
30 | CN1CCC(NC(=O)c2cc(C3CCCCC3)nc3ccccc23)CC1 | 113.5%
31 | COc1cccc(-c2n[nH]c3c2CN(C(=O)c2cccc(=O)[nH]2)CC3)c1 | -3.168%
32 | CN(Cc1ccco1)Cc1cnc2n1CCN(S(C)(=O)=O)CC2.O=C(O)C(F)(F)F | 3.882%
33 | Cc1nc(C(C)NC(=O)NCc2nccn2CC(C)C)cs1 (stereo not given) | -2.713%
34 | Fc1ccc2c(c1)nc1n2[C@@H](CNCc2nccs2)COC1 | -7.093%
35 | CC(=O)N1CC[C@@H]2CN(Cc3cccc(Cl)c3)S(=O)(=O)[C@@H]2CC1 | -7.404%
36 | Cc1ncsc1C(=O)NCc1cccnc1N(C)CCc1ccccn1 | 6.517%
37 | CCOc1cccc2c1OCC(C(=O)NS(=O)(=O)c1cccs1)=C2 | 95.96%
38 | Cc1cc(=O)n(CC(=O)NCC2CCCO2)c(-c2ccc(F)cc2)n1 (stereo not given) | 12.17%
39 | CN1CC(C(=O)NCc2ccc(OCc3cccnc3)cc2)CC1=O (stereo not given) | -2.56%
40 | CN(C)CCN1CCOCC12CCN(C(=O)C1CC1)CC2.O=C(O)C(F)(F)F.O=C(O)C(F)(F)F | 105.8%
41 | CNc1ccnc(NCCSc2nccn2C)n1 | 3.348%
42 | CNC(=O)C1Cc2ccccc2CN1CCCc1ccccc1 (stereo not given) | -8.054%
43 | COc1ccc(C2C3=C(CCCC3=O)Nc3nc(SC)nc(N)c32)cc1 (stereo not given) | 12.57%
44 | CCCN(C(=O)c1ccccn1)c1nc2c(s1)CCc1c-2cnn1C | -6.785%
45 | Cc1csc(NC(=O)CN(C)CC2CCCN2c2cccnn2)n1 (stereo not given) | 8.253%
46 | O=S(=O)(c1ccc2c(c1)OCCO2)N1CCC(OCc2ccccn2)C1 (stereo not given) | -6.121%
47 | COc1cccc(OCC2CCCN(c3cc(C(N)=O)ccn3)C2)c1 (stereo not given) | 12.14%
48 | CCn1nnc(NCc2cc(Br)cc(Br)c2OC)n1 | 107.9%
49 | O=C(COc1ccccc1C(F)(F)F)NCCNC(=O)c1ccccc1 | -6.371%
50 | CC(C)OC(=O)N1C[C@H]2CC[C@@H]1CN(C(=O)c1ccccn1)C2 | 1.179%

Row | Compound | Percent Effect
51 | COC(=O)c1c(Cl)c(C2CC2)nc2onc(C)c12 | 129%
52 | Cc1cncc(C2CCN(C(=O)c3ccc(-n4cccn4)nc3)CC2)n1 | 157.3%
53 | CC(C)(C)C(=O)N1C[C@@H]2COC[C@]2(c2nnc(C3CC3)o2)C1 | 1.473%
54 | Cc1noc(C(C)N2CCc3[nH]c4ccc(Cl)cc4c3C2)n1 (stereo not given) | 55.06%
55 | COc1cc2nc(NCc3cc(C)on3)nc(N)c2cc1OC | -8.416%
56 | COCCC1(C(=O)O)CCCN(Cc2cc3c(cc2C)OCO3)C1 (stereo not given) | 0.3642%
57 | CCN(Cc1ccc(OC)c(F)c1)C(=O)c1ccc(C)[nH]c1=O | -15.23%
58 | CNc1ccc(CC2CCCN(C(=O)c3cccc(C)n3)C2)nn1 (stereo not given) | 125.2%
59 | CCC(=O)c1ccc(OCC(=O)NC(C)c2nnc(C)[nH]2)cc1 (stereo not given) | 8.329%
60 | O=C(NCc1ccccn1)C1CN(c2nc3ccccc3s2)CCN1 (stereo not given) | 4.696%
61 | O=C(Nc1ccc2c(c1)OCCO2)N1CCCN(Cc2cccs2)CC1 | -12.77%
62 | COc1ccc2c(c1)OCC(Cc1ccc(N(C)C)nc1)C2 (stereo not given) | -17.41%
63 | Cn1cc(N2CC3(CCN(S(=O)(=O)C4CC4)C3)CC2=O)cn1 (stereo not given) | -15.9%
64 | O=C1CC(C2CCCCC2)c2c(n(C3CCCC3)[nH]c2=O)N1 (stereo not given) | -0.7877%
65 | CCn1cc(CN2C[C@H]3CC[C@@H]2CN(C(=O)c2ccncc2)C3)cn1 | 5.818%
66 | Cc1cc(C(=O)N2CCc3ncnc(-c4cnn(C)c4)c3CC2)no1 | 110.1%
67 | COc1ccc(-c2ccccc2CN)c(OC)c1 | -11.71%
68 | COC(=O)c1cnc(/C=C/c2ccc(C(=O)O)cc2)s1 | -4.44%
69 | CN(CCC1CCOCC1)C(=O)C1CCC(=O)N(Cc2ccccn2)C1 (stereo not given) | 12.01%
70 | c1ccc2oc(CN3CCCC3Cn3cncn3)nc2c1 (stereo not given) | 131.5%
71 | COc1ccc(CN2CC(O)CN(C(=O)c3ccccc3)CC2=O)cc1 (stereo not given) | 119%
72 | Cc1nc2c(c(NCC3Cc4ccccc4CN3C)n1)CCNCC2 (stereo not given) | -7.174%
73 | O=C(c1ccoc1)N1CCCn2nnc(COCC3CC3)c2C1 | -7.176%
74 | CCc1cnc(CN(C)C(=O)NC2CCN(CC3CC3)C2)s1 (stereo not given) | -7.872%
75 | Cc1cc(Cl)ccc1S(=O)(=O)NCC(C)N1CCN(C)CC1 (stereo not given) | 0.8605%

Row | Compound | Percent Effect
76 | O=C(O)C(F)(F)F.O=C(c1cccc(F)c1)N1CCC2(CC1)CC(N1CCOCC1)C2 | 110.5%
77 | CCN(c1ccc(C(=O)N(Cc2cnn(C)c2)C(C)C)cn1)C(C)C | -13.88%
78 | Cc1ccccc1C1(CNC(=O)N2CCC(CC(N)=O)CC2)CC1 | -8.106%
79 | COC(=O)NCC(=O)N(C)Cc1csc(C)n1 | 0.6719%
80 | CN1CCS(=O)(=O)[C@@H]2CCN(C(=O)CC(C)(C)C)CC[C@@H]21.O=C(O)C(F)(F)F | 96.97%
81 | CC(=O)Nc1ccc(/C=C/c2ncc(C(=O)O)s2)cc1 | 35.4%
82 | COc1c(CNCC(O)COc2ccc3c(c2)OCO3)c(C)nn1C (stereo not given) | 70.56%
83 | O=C(O)c1cc(-c2ccncc2)cc(S(=O)(=O)NCc2ccccn2)c1 | -3.238%
84 | Cc1cc(N2CCC(NS(C)(=O)=O)CC2)nc(C(C)C)n1 | 66.62%
85 | CCN(CC)c1ccc(NS(=O)(=O)c2cncc(F)c2)cn1 | -6.269%
86 | O=C(C1CCOCC1)N1CCCC1c1cncc(CN2CCCC2)n1 (stereo not given) | 74.28%
87 | OC1(CN2CCCC2)CCCN(Cc2c[nH]c(CC3CCCC3)n2)C1 (stereo not given) | -7.473%
88 | CC(C)(C)n1cc(CNC2CCN(C(=O)c3ccco3)CC2)cn1 | -4.791%
89 | Cc1ccc(C(C)NC(=O)Cc2c(C)nc3cc(=O)[nH]n3c2C)s1 (stereo not given) | 3.622%
90 | CS(=O)(=O)N(Cc1ccon1)c1ccc2c(c1)OCO2 | -10.09%
91 | NCc1cn(-c2ccccc2C(=O)NCc2cccc(Cl)c2)cn1 | -5.254%
92 | OCC1CCCN1c1cc(N2CCc3ccccc3C2)ncn1 (stereo not given) | -8.701%
93 | Cc1ccc(CC(=O)N(C)CC2(O)CCN(c3ccccn3)C2)s1 (stereo not given) | -7.019%
94 | CCCc1nnc(NC(=O)N2CCCC(NC(C)=O)C2)s1 (stereo not given) | -6.221%
95 | O=C(Nc1cccc(CN2CCOC2=O)c1)N1CCSCC1 | 46.29%
96 | CCc1nnc2n1CCN(C(=O)c1ccc3[nH]cnc3c1)C2 | -15.67%
97 | CO[C@@H]1CCN(S(=O)(=O)c2cn(C)cn2)[C@H]1Cc1ccncc1.O=C(O)C(F)(F)F | 7.215%
98 | Cc1ccc(C(=O)NC2CCN(Cc3noc(CC(C)C)n3)CC2)s1 | 3.066%
99 | CCc1c(O)nc(SC(C)CC)n(-c2ccccc2)c1=O (stereo not given) | -9.121%
100 | Cc1cnc(C)c(N2CCCC(CC3CC3)(C(=O)O)C2)n1 (stereo not given) | 0.08182%
